# Activity calls are given as the source filed them. The rule behind the calls is not given here.
# Target: Serine/threonine-protein kinase pim-1 (Homo sapiens) (UniProt P11309)
# Assay: PIM1 kinase ligand binding by thermal shift, biophysical, human, melting temperature shift (AID 393)
# Details: Thermal shift assay, hits give high values; at 10 µM, protein 2 µM, buffer 10 mM PIPES, pH 6.5, NaCl 150 mM unless noted
# Chain of Serine/threonine-protein kinase pim-1 (Homo sapiens) (P11309 whole entry, looked up): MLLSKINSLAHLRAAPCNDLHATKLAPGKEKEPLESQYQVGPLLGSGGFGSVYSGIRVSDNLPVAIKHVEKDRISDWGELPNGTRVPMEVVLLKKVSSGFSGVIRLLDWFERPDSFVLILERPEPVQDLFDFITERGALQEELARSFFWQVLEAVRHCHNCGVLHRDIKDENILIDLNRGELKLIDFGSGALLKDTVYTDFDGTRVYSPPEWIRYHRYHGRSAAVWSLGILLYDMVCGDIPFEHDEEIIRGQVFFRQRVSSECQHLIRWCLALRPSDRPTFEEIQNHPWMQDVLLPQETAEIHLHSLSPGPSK
row,Structure (SMILES),Tm shift
1,Cc1cc(Br)c2c(c1)=C(c1[nH]c(=S)[nH]c1O)C(=O)N=2,4.68 Celsius (active)
2,O=c1cc(-c2ccc(O)cc2)oc2cc(O)cc(O)c12,"3.4 Celsius [at 10 µM, protein 2 µM, buffer 10 mM Na Citrate, pH 6.5, NaCl 150 mM] (active)"
3,Oc1cccc(-c2cnc3ccc(NC4CCOCC4)nn23)c1,3.66 Celsius (active)
4,CCn1c(O)c(C2=NC(=S)NC2=O)c2ccccc21,3.12 Celsius (active)
5,CC(=O)n1c(O)c(C2=NC(=S)NC2=O)c2ccccc21,3.17 Celsius (active)
6,CC(=O)c1cccc(-c2cnc3ccc(N[C@H](CO)C(C)C)nn23)c1,7.4 Celsius (active)
7,O=C1NCc2c1c1c3ccccc3[nH]c1c1[nH]c3ccccc3c21,"7.8 Celsius [at 10 µM, protein 2 µM, buffer 10 mM Na Citrate, pH 6.5, NaCl 150 mM] (active)"
8,FC(F)(F)Oc1cccc(-c2cnc3ccc(NC4CCOCC4)nn23)c1,9.75 Celsius (active)
9,Clc1cccc(Nc2ccn3ncc(-c4ccsc4)c3n2)c1,"3.99 Celsius [at 10 µM, protein 2 µM, buffer 25 mM HEPES, pH 7.5, NaCl 250 mM] (active)"
10,COCCNc1ccc2ncc(-c3cccc(C(N)=O)c3)n2n1,3.13 Celsius (active)
11,CN(C)CC1CCn2c(c(C3=C(c4cn(C)c5ccccc45)C(=O)NC3=O)c3ccccc32)C1 (stereo unspecified),"4.9 Celsius [at 10 µM, protein 2 µM, buffer 10 mM Na Citrate, pH 6.5, NaCl 150 mM] (active)"

# Source: PubChem BioAssay AID393 (SGCOxCompounds, 2006)
